# Several values for one entry are separate records, joined by “and”; a condition that tells them apart may be missing. Identical values can stand only once.
# What was measured:
# Test in all cases: cell viability relative to vehicle control; higher = less cytotoxic
# Conditions in all cases: 10 µM
# [1] = system: K562
# In short: (§1)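 Mutant clones made by CRISPR editing and their isogenic wild-type counterparts, from four leukaemia lines, were exposed to a single 10 µM dose of each library compound for 48 h. The supernatant was then removed and CellTiter-Glo luminescence was read. Viability was reported as percent of the on-plate vehicle control.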
# [2] = system: MARIMO
# In short: as §1
# [3] = system: MOLM14
# In short: as §1
# [4] = system: OCI-AML2
# In short: as §1
Compound,cell viability ([1]; SRSF2 genotype: SRSF2 P95H/wt),cell viability ([1]; SRSF2 genotype: SRSF2 wt/wt),cell viability ([2]; SRSF2 genotype: SRSF2 P95H/wt),cell viability ([2]; SRSF2 genotype: SRSF2 wt/wt),cell viability ([3]; SRSF2 genotype: SRSF2 P95H/wt),cell viability ([3]; SRSF2 genotype: SRSF2 wt/wt),cell viability ([4]; SRSF2 genotype: P95H/wt),cell viability ([4]; SRSF2 genotype: wt/wt)
CC1CCC2(C(=O)OC3OC(CO)C(O)C(O)C3O)CCC3(C)C(=CCC4C5(C)CCC(OC6OCC(O)C(O)C6O)C(C)(C)C5CCC43C)C2C1(C)O (stereo not given) [Ziyu-glycoside I],103% and 96.8%,99.4%,101%,99.9%,107%,105%,99%,100%
O[C@@H](COc1cccc2ncccc12)CN1CCN([C@@H]2c3ccccc3[C@@H]3[C@H](c4ccccc42)C3(F)F)CC1,60.6% and 54.3%,54.9%,56.6%,55.6%,39.8%,36.2%,39.2%,40.7%
C=CC(=O)Nc1cccc(Nc2nc(Nc3ccc(Oc4ccnc(C(=O)NC)c4)cc3)ncc2F)c1,87.5% and 95.6%,85.1%,83.4%,83.8%,53.1%,53.4%,57.5%,63.8%
N#Cc1cc(-c2n[nH]c(-c3ccncc3)n2)ccn1 [Topiroxostat],90.1% and 106%,94%,104%,111%,104%,103%,98.8%,100%
O=C(O)CCn1c2c(c3ccccc31)C[C@H](NS(=O)(=O)c1ccc(F)cc1)CC2 [Ramatroban],100% and 101%,105%,106%,108%,102%,104%,101%,103%
CCCCC(CC)COC(=O)C=Cc1ccc(OC)cc1 (stereo not given) [Octinoxate],106% and 102%,103%,96.9%,109%,99.5%,108%,90.2%,93.4%
COc1cc(Br)c(Nc2nc(-c3c(C)nc4ncccn34)cs2)c(Br)c1,20.6% and 23.8%,24%,14.7%,19.2%,16%,10.7%,2.76%,8.07%
Cc1nnsc1C(=O)Nc1ccc(-n2nc(C(F)(F)F)cc2C(F)(F)F)cc1,78.2% and 82%,76.3%,86.6%,98.2%,107%,99.1%,76.6%,89.2%
CCCCCCCCCCCCCC(=O)OCC(COC(=O)CCCCCCCCCCCCC)OC(=O)CCCCCCCCCCCCC [Tritetradecanoin],107% and 104%,103%,100%,107%,101%,102%,102%,107%
Cn1cc(-c2[nH]c3cc(NC(=O)[C@H](N)C4CCCCC4)cc4c3c2C=NNC4=O)cn1,2.84% and 6.35%,4.41%,32.7%,26.9%,0.83%,0.37%,5.09%,8.02%
COc1cccc(-n2c(=O)[nH]c3cc(Cl)n(-c4ccc(-c5cccc(OC)c5O)cc4)c3c2=O)c1,91.6% and 97.4%,93%,108%,117%,107%,102%,95.8%,97.3%
O=C(c1ccc(F)cc1)C1CCN(CCn2c(=O)[nH]c3ccccc3c2=O)CC1 [Ketanserin (Vulketan Gel)],98.1% and 104%,103%,102%,106%,107%,107%,105%,109%
Cc1[nH]nc(C(F)(F)F)c1Cc1sc2c(c1C(=O)N1C[C@](C)(O)CO1)c(=O)n(C)c(=O)n2C(C)C,40% and 62.9%,61.3%,90.5%,103%,92.8%,89.3%,99.7%,99.9%
O=C(O)c1cc2cccc([N+](=O)[O-])c2[nH]1,103% and 105%,103%,98.9%,107%,106%,101%,111%,111%
COc1cccc(OC)c1C(=O)OCc1cc(O)ccc1O[C@@H]1O[C@H](CO)[C@@H](O)[C@H](O)[C@H]1O [Curculigoside],101% and 106%,106%,110%,104%,105%,105%,115%,109%
C[C@@H]1O[C@@H](OC[C@H]2O[C@@H](Oc3c(-c4ccc(OCCO)c(OCCO)c4)oc4cc(OCCO)cc(O)c4c3=O)[C@H](O)[C@@H](O)[C@@H]2O)[C@H](O)[C@H](O)[C@H]1O [Troxerutin],105% and 90.9%,86.2%,78.9%,92.2%,86.3%,91.9%,91.5%,88%
OC[C@@H](O)[C@@H](O[C@H]1O[C@H](CO)[C@@H](O)[C@H](O)[C@H]1O)[C@H](O)[C@@H](O)CO [Maltitol],98.2% and 88.7%,98.6%,99.6%,105%,99.6%,99.9%,96.8%,107%
CCOc1ccc(Cc2cc([C@]34OC[C@](CO)(O3)[C@@H](O)[C@H](O)[C@H]4O)ccc2Cl)cc1 [Ertugliflozin],104% and 95.2%,104%,104%,101%,103%,102%,104%,113%
CN(CC(=O)N(Cc1ccc(C2CCCCC2)cc1)c1ccc(C(=O)NO)cc1)S(=O)(=O)c1c(F)c(F)c(F)c(F)c1F,0.47% and 0.41%,0.42%,0.5%,0.67%,0.26%,0.33%,0.18%,0.24%
CC(C)=CCC[C@](C)(O)[C@H]1CC[C@]2(C)[C@@H]1[C@H](O)C[C@@H]1[C@@]3(C)CC[C@H](O[C@@H]4O[C@H](CO)[C@@H](O)[C@H](O)[C@H]4O[C@@H]4O[C@H](CO)[C@@H](O)[C@H](O)[C@H]4O)C(C)(C)[C@@H]3CC[C@]12C [20S-Ginsenoside Rg3],107% and 97.7%,101%,108%,108%,101%,102%,105%,104%

# Source: the supplement of paper PMC10981050
